Compounds without any hit were thinned out: in the full panel of roughly 83,000, 20% have a hit.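 How to read the values: 0–100, growth inhibition (40 = 60% inhibited); 0, no net growth; -100 to 0, cell death (-40 = 40% of starting cells died; -100 = all dead).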 The source made the active and inactive calls. Rule for the calls: active = growth percent below 10; inactive = the rest.
Columns and labels:
Experiment in all cases: NCI-60 one-dose screen, 48 h (100 = growth as untreated, 0 = no growth, -100 = all killed)
HT29 colon = conditions: 10 µM unless noted
SNB-75 CNS = conditions: 10 µM unless noted
SNB-19 CNS = conditions: 10 µM unless noted
U251 CNS = conditions: 10 µM unless noted
PC-3 prostate = conditions: 10 µM unless noted
SK-MEL-5 melanoma = conditions: 10 µM unless noted
UACC-62 melanoma = conditions: 10 µM unless noted
LOX IMVI melanoma = conditions: 10 µM unless noted
SK-MEL-28 melanoma = conditions: 10 µM
SK-MEL-2 melanoma = conditions: 10 µM unless noted

Measured: growth

CCCCc1c(CCC)c(=N)c2ccccc2n1C
inactive: HT29 colon 26.6% | SNB-75 CNS 96.8% | SNB-19 CNS 111% | U251 CNS 59.3% | PC-3 prostate 77.2% | SK-MEL-5 melanoma 78% | UACC-62 melanoma 97.9% | LOX IMVI melanoma 59% | SK-MEL-28 melanoma 72.2% | SK-MEL-2 melanoma 101%

COc1cc(/C=C2\CN(C)C/C(=C\c3cc(CN4CCCCC4)c(O)c(OC)c3)C2=O)cc(CN2CCCCC2)c1O
active: HT29 colon 3.56% | LOX IMVI melanoma 5.17%
inactive: SNB-75 CNS 66.9% | SNB-19 CNS 70.9% | U251 CNS 15% | PC-3 prostate 32.7% | SK-MEL-5 melanoma 70.6% | UACC-62 melanoma 60.6% | SK-MEL-28 melanoma 93.5% | SK-MEL-2 melanoma 73.2%

CCn1c(-c2nonc2Nc2ccc(OC)cc2)nc2ccccc21
inactive: HT29 colon 102% | SNB-75 CNS 91.6% | SNB-19 CNS 111% | U251 CNS 101% | PC-3 prostate 107% | SK-MEL-5 melanoma 104% | UACC-62 melanoma 96.2% | LOX IMVI melanoma 107% | SK-MEL-28 melanoma 107% | SK-MEL-2 melanoma 105%

COc1ccc2c(c1)C=C1CSCC3=Cc4cc(OC)ccc4OC13O2
inactive: SNB-75 CNS 23.9% | SNB-19 CNS 28.9% | U251 CNS 18.7% | PC-3 prostate 19.3% | SK-MEL-5 melanoma 14% | UACC-62 melanoma 14.2% | LOX IMVI melanoma 24.1% | SK-MEL-28 melanoma 60% | SK-MEL-2 melanoma 52.6%
active: HT29 colon 6.74%

COc1ccc(/C=C/C(=O)c2c(C)nc3ccccc3c2/C=C/c2ccccc2)cc1O
inactive: HT29 colon 71.6% | SNB-75 CNS 24.9% | SNB-19 CNS 67.3% | U251 CNS 49% | PC-3 prostate 58.4% | SK-MEL-5 melanoma 59.3% | UACC-62 melanoma 48.6% | LOX IMVI melanoma 33% | SK-MEL-28 melanoma 75.2% | SK-MEL-2 melanoma 66.8%

CSc1nc2c(c(=O)[nH]1)N=C1c3ccccc3C(=O)C1C(c1ccc(F)cc1)N2 (stereo not given)
inactive: HT29 colon 18% | SNB-75 CNS 26.8% | SNB-19 CNS 61.6% | U251 CNS 58.8% | PC-3 prostate 69.3% | SK-MEL-5 melanoma 39.8% | UACC-62 melanoma 43.1% | LOX IMVI melanoma 62% | SK-MEL-28 melanoma 83.5% | SK-MEL-2 melanoma 72.1%

OC(CNC1CCCCC1)Cn1c2ccc(I)cc2c2cc(I)ccc21 (stereo not given)
inactive: HT29 colon 95.7% | SNB-75 CNS 50.4% | SNB-19 CNS 86% | U251 CNS 72.6% | PC-3 prostate 62.5% | SK-MEL-5 melanoma 67.7% | UACC-62 melanoma 64.8% | LOX IMVI melanoma 77.4% | SK-MEL-28 melanoma 81.3% | SK-MEL-2 melanoma 97%

O=C(Nc1ccc(Br)cc1F)c1cc(I)ccc1O
active: SNB-75 CNS -9.93% | U251 CNS 3.12% | PC-3 prostate 7.07% | SK-MEL-5 melanoma -68.4% | UACC-62 melanoma 3.48% | SK-MEL-2 melanoma -26.7%
inactive: HT29 colon 92.4% | SNB-19 CNS 13.3% | LOX IMVI melanoma 13.7% | SK-MEL-28 melanoma 19.1%

COC(=O)/C(CCC=C(C)C)=C1\[C@@H](OC(C)=O)C[C@@]2(C)[C@H]1C[C@@H](O)[C@H]1[C@@]3(C)CC[C@H](NC(=O)c4cnccn4)[C@@H](C)[C@@H]3CC[C@@]12C
inactive: HT29 colon 99% | SNB-75 CNS 86.3% | SNB-19 CNS 96.5% | U251 CNS 98.3% | PC-3 prostate 86.2% | SK-MEL-5 melanoma 96.5% | UACC-62 melanoma 86.6% | LOX IMVI melanoma 93.5% | SK-MEL-28 melanoma 111% | SK-MEL-2 melanoma 118%

O=NN(C(=O)NC1CCC(C(=O)O)CC1)C1CCC(C(=O)O)CC1 (stereo not given)
inactive: HT29 colon 108% | SNB-75 CNS 84.1% | SNB-19 CNS 100% | U251 CNS 104% | PC-3 prostate 98.6% | SK-MEL-5 melanoma 104% | UACC-62 melanoma 108% | LOX IMVI melanoma 99.3% | SK-MEL-28 melanoma 106% | SK-MEL-2 melanoma 122%

COc1cc2nc(NC3CCCC3)nc(NC3CCN(C(C)C)CC3)c2cc1OC
inactive: HT29 colon 17.3% | SNB-75 CNS 61.2% | SNB-19 CNS 88% | U251 CNS 45% | PC-3 prostate 71.1% | SK-MEL-5 melanoma 67.6% | UACC-62 melanoma 94.6% | LOX IMVI melanoma 84.4% | SK-MEL-28 melanoma 87.1% | SK-MEL-2 melanoma 101%

O=c1oc2ccc(Cl)cc2c(=O)n1-c1ccc(I)cc1F
active: SNB-75 CNS -28.4% | U251 CNS -1.68% | PC-3 prostate 1.89% | SK-MEL-5 melanoma -81.5% | UACC-62 melanoma -28.8% | LOX IMVI melanoma 0.538% | SK-MEL-28 melanoma 0.51% | SK-MEL-2 melanoma -24.3%
inactive: HT29 colon 33.6% | SNB-19 CNS 18.6%

CN1CCN(Cc2ccc(C(=O)Nc3cncc(C#Cc4cnc5cccnn45)c3)cc2C(F)(F)F)CC1
inactive: HT29 colon 23% | SNB-75 CNS 96.9% | SNB-19 CNS 95% | U251 CNS 65.2% | PC-3 prostate 60.4% | SK-MEL-5 melanoma 74.3% | UACC-62 melanoma 74.2% | LOX IMVI melanoma 56% | SK-MEL-28 melanoma 67% | SK-MEL-2 melanoma 31.8%

CN1CCN(Cc2ccc(NC(=O)c3cncc(C#Cc4nc(N)nc5[nH]ncc45)c3)cc2C(F)(F)F)CC1
inactive: HT29 colon 55.3% | SNB-75 CNS 85% | SNB-19 CNS 108% | U251 CNS 107% | PC-3 prostate 108% | SK-MEL-5 melanoma 90.2% | UACC-62 melanoma 89.3% | LOX IMVI melanoma 88.1% | SK-MEL-28 melanoma 94.3% | SK-MEL-2 melanoma 92.4%

NCCOc1ncccc1/C=C1\c2ccccc2-c2ccc([N+](=O)[O-])cc21
active: HT29 colon -6.91% | SNB-75 CNS -81.1% | SNB-19 CNS -6.38% | U251 CNS -75% | PC-3 prostate 3.4% | SK-MEL-5 melanoma -97.5% | UACC-62 melanoma -81.5% | LOX IMVI melanoma -91.1% | SK-MEL-28 melanoma -22% | SK-MEL-2 melanoma -21.2%

COc1cc(C(=O)O/N=C(\N)Cc2cccc3ccccc23)cc(OC)c1OC
active: HT29 colon -74.3% | SNB-75 CNS -19.4% | U251 CNS -67.8% | SK-MEL-5 melanoma -97.9% | UACC-62 melanoma -88.3% | LOX IMVI melanoma -81.9% | SK-MEL-28 melanoma -97% | SK-MEL-2 melanoma -80.9%
inactive: SNB-19 CNS 68.2% | PC-3 prostate 27.6%

C=C1C(=O)O[C@H]2[C@H]1CC/C(COC(=O)/C=C\C(=O)O)=C\CC[C@@]1(C)O[C@@H]21
inactive: HT29 colon 108% | SNB-75 CNS 79.4% | SNB-19 CNS 98.8% | U251 CNS 108% | PC-3 prostate 102% | SK-MEL-5 melanoma 102% | UACC-62 melanoma 98% | LOX IMVI melanoma 99.4% | SK-MEL-28 melanoma 98.8% | SK-MEL-2 melanoma 112%

COc1cc(CNC(=O)c2ccsc2Nc2ccnc(C(F)(F)F)c2)ccc1O
inactive: HT29 colon 97.8% | SNB-75 CNS 101% | SNB-19 CNS 96% | U251 CNS 95.4% | PC-3 prostate 88.1% | SK-MEL-5 melanoma 98.2% | UACC-62 melanoma 102% | LOX IMVI melanoma 91.7% | SK-MEL-28 melanoma 118% | SK-MEL-2 melanoma 103%

COc1ccc(Cn2cc(Cn3cc(C=C4C(=O)NC(=O)NC4=O)c4ccccc43)nn2)cc1
inactive: HT29 colon 117% | SNB-75 CNS 78.1% | SNB-19 CNS 90.4% | U251 CNS 92.3% | PC-3 prostate 84.8% | SK-MEL-5 melanoma 60.7% | UACC-62 melanoma 64.6% | LOX IMVI melanoma 79.4% | SK-MEL-28 melanoma 102% | SK-MEL-2 melanoma 85.8%

O=C(NCc1ccccc1)C1CN(c2ccc(Cl)cc2)N(c2ccc(Cl)cc2)C1=O (stereo not given)
inactive: HT29 colon 48.8% | SNB-75 CNS 82.9% | SNB-19 CNS 84.9% | U251 CNS 84.2% | PC-3 prostate 67.9% | SK-MEL-5 melanoma 83.3% | UACC-62 melanoma 58.7% | LOX IMVI melanoma 88.4% | SK-MEL-28 melanoma 88.9% | SK-MEL-2 melanoma 85.8%

OCCNc1nc(Nc2ccc(C3=NN(c4cc(Cl)cc(Cl)c4)C(c4ccc(C(F)(F)F)cc4)C3)cc2)nc(N2CCOCC2)n1 (stereo not given)
inactive: HT29 colon 55.9% | SNB-75 CNS 68.4% | SNB-19 CNS 87.6% | U251 CNS 63.4% | PC-3 prostate 62.9% | SK-MEL-5 melanoma 76% | UACC-62 melanoma 69.7% | LOX IMVI melanoma 44.8% | SK-MEL-28 melanoma 81.4% | SK-MEL-2 melanoma 116%

Cn1nc(C(C)(C)C)cc1NC(=O)Cc1ccc(/C=C2\C(=O)Nc3ccccc32)cc1
active: SK-MEL-5 melanoma 5.57%
inactive: HT29 colon 58.4% | SNB-75 CNS 75.1% | SNB-19 CNS 63.9% | U251 CNS 55.5% | PC-3 prostate 42.1% | UACC-62 melanoma 41% | LOX IMVI melanoma 53.8% | SK-MEL-28 melanoma 76.7% | SK-MEL-2 melanoma 54.3%

O=c1oc2ccc(Cl)cc2c(=O)n1-c1ccc(F)cc1F
active: SNB-75 CNS -12% | U251 CNS 7.08% | PC-3 prostate 2.49% | SK-MEL-5 melanoma -66.9% | UACC-62 melanoma 3.47% | SK-MEL-2 melanoma -26.4%
inactive: HT29 colon 86.6% | SNB-19 CNS 13.6% | LOX IMVI melanoma 17.8% | SK-MEL-28 melanoma 21.8%

CCOC(=O)c1cc2c(n1Cc1cccc(OC)c1)-c1oncc1CCC2
active: SNB-75 CNS 7.49% | SK-MEL-5 melanoma 1.56%
inactive: HT29 colon 10% | SNB-19 CNS 39.4% | U251 CNS 27.3% | PC-3 prostate 38.8% | UACC-62 melanoma 31% | LOX IMVI melanoma 33.7% | SK-MEL-28 melanoma 47.8% | SK-MEL-2 melanoma 36.9%

COc1ccc(N(C)c2nc(N)nc3sc4c(c23)CCCC4)cc1
inactive: SNB-75 CNS 51.3% | SNB-19 CNS 23.8% | U251 CNS 15.8% | PC-3 prostate 27% | UACC-62 melanoma 42.9% | LOX IMVI melanoma 22.6% | SK-MEL-28 melanoma 55% | SK-MEL-2 melanoma 16.6%
active: HT29 colon -4.37% | SK-MEL-5 melanoma -24.9%

Oc1[nH]c2ccccc2c1N=Nc1nnc2n1N=C(c1ccccc1)CS2
inactive: HT29 colon 72.5% | SNB-75 CNS 65.1% | SNB-19 CNS 83.6% | U251 CNS 50.4% | PC-3 prostate 81% | SK-MEL-5 melanoma 95.6% | UACC-62 melanoma 99.8% | LOX IMVI melanoma 93.4% | SK-MEL-28 melanoma 97% | SK-MEL-2 melanoma 87.6%

COc1c(B(O)O)cccc1-c1nc2ccc3n[nH]c(F)c3c2c2c1CCCC2
inactive: HT29 colon 105% | SNB-19 CNS 78.8% | U251 CNS 71.4% | PC-3 prostate 74% | SK-MEL-5 melanoma 88.7% | UACC-62 melanoma 77.7% | LOX IMVI melanoma 54.7% | SK-MEL-28 melanoma 116% | SK-MEL-2 melanoma 110%
active: SNB-75 CNS -10.9%
